# Assay outcomes: PubChem, National Center for Advancing Translational Sciences (NCATS)
# HCMV inh: qHTS Assay for inhibitors of the human cytomegalovirus (HCMV). 410,000 compounds, 4.5% hits. activity change, negative = inhibition, % at 57.5 µM. HFF cells, HCMV-luciferase reporter, 72 h; active compounds read low; in the data active = activity change below about -60%; inconclusive = no clear call, values can overlap the other calls; inactive = above about -39%
#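 After 16 h attachment at 37C, HFF cells received test compound and HCMV-luciferase (1 PFU/cell); reporter luminescence read 72 h later, data normalized against buffer-only and known inhibitor Salinomycin.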
# Marburg entry inh: qHTS for inhibitors of binding or entry into cells for Marburg Virus; Marburg virus pseudotyped entry inhibition, cell reporter; Potency, µM (top dose mostly 37.8 µM), for inactives: top-dose activity change, negative = inhibition, actives largely listed as inhibitors; 300,000 compounds, 1.8% hits; AID 540276, 2011; calls by dose curve; tested in HEK293 cells; note: potency is the fitted concentration of half-maximal effect
# FMDV antiviral: High Throughput Screening for Foot and Mouth Disease Virus Antivirals. FMDV antiviral cell-based qHTS. Potency, µM (highest dose often 57.9 µM), for inactives: top-dose activity change, negative = inhibition, usual class: inhibitors. 410,000 compounds, 1.2% hits. AID 1159524, 2015; calls by dose curve; tested in HEK293T cells; note: read-out not given here; potency is the fitted concentration of half-maximal effect; nearly all actives have a fitted effect of over 45% in size
# HCV inh: qHTS Assay for Inhibitors of Hepatitis C Virus (HCV) | AID 651820, 2012 | Potency, µM (top dose mostly 41.8 µM), without a hit: at the highest dose activity change, negative = inhibition, hits mostly inhibitors | Huh7.5.1 HCVcc-Cre infection, luciferase reporter, 44 h | 340,000 compounds, 3.4% hits; active = well fitted inhibition curve with a large enough effect; inconclusive = small, poorly fitted or top-dose-only effect, or another doubt; inactive = no such curve, though single readings can be large or run the other way; note: potency is the fitted concentration of half-maximal effect
#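 Infectious HCV cell culture screen: compound-treated cells (1,000/well, pre-plated 4 h) are infected with HCVcc-Cre at roughly 0.5 moi and grown 44 h. Infection is quantified by luciferase signal after 15 min substrate incubation at room temperature.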
# Lassa entry inh: qHTS for Inhibitors of binding or entry into cells for Lassa Virus; Lassa virus pseudotype entry inhibition, cell reporter; Potency, µM (top dose mostly 37.9 µM), inactives show top-dose activity change, negative = inhibition, hits mostly inhibitors; 300,000 compounds, 1.2% hits; calls by dose curve; tested in HEK293 cells; note: potency is the fitted concentration of half-maximal effect; nearly all actives have a fitted effect of over 50% in size
# Active calls of the source: *; ? = inconclusive; . = no result shown; ! = a repeat was not active; [ ] = another dose, or the depositor's remark. Sampled rows, rich in hits. Any-hit rate of the full collection: about 7.9%. % is set by controls: 0 for no effect and ±100 for the full control effect.
SMILES,HCMV inh,Marburg entry inh,FMDV antiviral,HCV inh,Lassa entry inh
Cc1oc2ccccc2c1CC(=O)NCCCN(C)C,-64*,.,-20%,-13%,.
NS(=O)(=O)c1cccc(NC(=O)c2ccc(NS(=O)(=O)c3cccc([N+](=O)[O-])c3)cc2)c1,-75*,20%,10%,1%,9%
CC(=O)c1ccc(OCC(O)CN2CCN(c3ccc(F)cc3)CC2)cc1 (stereo unspecified),1,7%[46.1 µM],-24%,-4%,3%
Cc1ccc2c(c1)C(c1ccc(F)cc1)N(C(=O)C(C)C)CC(=O)N2 (stereo unspecified),-105*,6%[46.1 µM],8.9µM*,.,13%[46.1 µM]
COc1ccc(S(=O)(=O)N2CCOCC2)cc1C(=O)Nc1ccc(N2CCCCCC2)cc1,?,.,-13%,14µM*,.
N#Cc1ccccc1COc1ccc(/C=C/C(=O)O)cc1,-71*,?,0%,13%,?
CCN(CC1CCCO1)C(=O)c1cc(COc2ccc(F)cc2F)on1 (stereo unspecified),-8,14%,13%,.,-1%
CCCN1C2CCCC1CC(NC(=O)Nc1cccc(C(C)=O)c1)C2 (stereo unspecified),41,2%,7%,2.8µM*,20%
COC(=O)C1(C(=O)OC)c2ncccc2N(S(=O)(=O)c2ccc(C)cc2)C1CC(=O)c1ccccc1 (stereo unspecified),-38,.,-16%,.,.
CC(C)COc1ccc(C(=O)N(Cc2cccc(F)c2)C2CCS(=O)(=O)C2)cc1 (stereo unspecified),2,?,-9%,.,-29%[46.1 µM]
CCOC(=O)N1CCC(NS(=O)(=O)c2cc3c(cc2Cl)NC(=O)CO3)CC1,17,-27%[46.1 µM],-23%,-21%,1.8µM*
CNC(=S)SCCOc1ccccc1C,-69*,0%,40%,39%,11%
CCCn1c2ccccc2c2cnn(CC(=O)NCCCN3CCN(c4ccccc4)CC3)c(=O)c21,-24,.,-13%,11µM*,.
Cc1ccc(C(=O)Nc2onc3c2CCCC3)cc1,-75*,?,8.9µM*,.,?
COc1ccc(-c2csc(NC(=O)c3ccco3)n2)cc1,91,5%,30%,?,?
O=C(O)c1ccc(NC2=C/C(=N/S(=O)(=O)c3cccs3)c3ccccc3C2=O)cc1,-24,.,10µM*,.,.
Cc1[nH]c2ccccc2c1C(=O)COc1ccccc1,30,28%,24%,11%,12%
COc1ccc(NS(=O)(=O)c2cc(NC(=O)c3cnc(C)cn3)ccc2N2CCCCC2)cc1,-74*,?,71%,?,?
Cc1ccccc1C1(CC(=O)N2CCOCC2)CC(=O)N(Cc2cccnc2)C1=O (stereo unspecified),.,.,-13%,.,.
c1ccc(Cc2c(C3CCCCC3)nc3c4ccccc4ccn23)cc1,118,.,28%,.,.
O=C(NC1CCCc2ccccc21)c1c(F)cccc1Cl (stereo unspecified),-67*,4%[46.1 µM],1%,-5%,-10%
Cc1ccc(O[C@@H]2[C@H](O)CO[C@@H]2/C=C/C#Cc2ccc(C(C)(C)C)cc2)cc1,.,-35%[14.2 µM],.,.,.
COc1ccccc1-c1noc(CCCC(=O)NC2CCCCC2)n1,15,-4%[46.1 µM],-2%,24%,12%[46.1 µM]
CCOC(=O)c1c(Nc2ccc(Cl)cc2)sc(/C=C2\C=Nc3ccccc32)c1O,-73*!,?,7%,?,-26%
O=C(NCCc1ccccc1)c1nc2nc(-c3cccs3)cc(C(F)(F)F)n2n1,65,?,18%,10µM*,-4%
SMILES,HCMV inh,Marburg entry inh,FMDV antiviral,HCV inh,Lassa entry inh
COc1ccc2ccc(=O)oc2c1CC(O)C(C)(C)O (stereo unspecified),17,.,-16%,10%,.
CCOC(=O)c1cnc2c(OC)cccc2c1Nc1cccc(O)c1,?,-9%[46.1 µM],25µM*,.,-22%[46.1 µM]
CC(C)Cc1nnc(NC(=O)C2CSC3(C)CCC(=O)N23)s1 (stereo unspecified),3,19%[46.1 µM],20%,12%,?
COC(=O)C1=C(C)C(=O)[C@]2(O)c3ccccc3N(C)[C@]12C,.,18%[14.2 µM],.,.,.
COc1ccc(C(=O)Nc2cccc(/C(C)=N/NC(=O)c3ccc([N+](=O)[O-])c(C)c3)c2)cc1OC,40,?,?,2.8µM*,?
COc1ccc(OC)c(NC(=O)C2CC(=O)N(CCc3ccc(F)cc3)C2)c1 (stereo unspecified),.,-15%[46.1 µM],9%,6%,2%
